High-throughput results from PubChem BioAssay.
G9a inh = G9a (human) methyltransferase inhibition. Q96KQ7. G9a H3K9 monomethylation, AlphaScreen, 2 h. Potency, µM (series often up to 102 µM), for the others: at the highest dose activity, negative = inhibition, most hits filed as inhibitors. 350,000 compounds, 8.8% hits; further: on the % scale 0 is the no-effect control and ±100 the full control effect; nearly all actives have a fitted effect of over 75% in size
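AlphaScreen read-out: biotin-H3K9 peptide (500 nM) methylation by 20 nM enzyme with 20 uM SAM, 2 h at room temperature after 15 min compound preincubation; anti-monomethyl H3K9 antibody plus donor/acceptor beads, 10 min dark.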
HP1b binding inh = blocks HP1-beta chromodomain binding to methylated histone tails; P83916; AlphaScreen HP1-beta / biotin-H3K9me3 peptide binding; Potency, µM (highest dose often 114 µM), for the others: top-dose activity change, negative = inhibition, hits mostly inhibitors; 390,000 compounds, 0.56% hits; AID 540317; further: nearly all actives have a fitted effect of over 70% in size
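Compound inhibition of the preformed complex between 50 nM HP1-beta and 50 nM biotinylated H3K9me3 peptide was read by AlphaScreen. Buffer was PBS pH 7.4 with 0.01% Tween-20. Incubations ran 30 min at room temperature, with 10 ug/mL donor/acceptor beads.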
Sfp PPTase inh = Sfp phosphopantetheinyl transferase inhibition | AID 1490 | Biochemical Sfp PPTase activity, qHTS | Q9F4F7 | Potency, µM, for inactives: largest response in the series, negative = inhibition, usual class: inhibitors | 310,000 compounds, 3.5% hits;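 further: the enzyme is Sfp with the accession as filed and its product quenches rhodamine fluorescence; 0% = enzyme reaction without inhibitor and -100% = no enzyme wells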
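Reaction rates are the 30-min fluorescence difference (ex 525, em 598 nm) in wells containing 15 nM Sfp, 5 uM rhodamine-CoA and 12.5 uM BHQ-2-YbbR at pH 7.6 with 10 mM MgCl2.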
JMJD2A Tudor = blocks the human JMJD2A Tudor domain; O75164; AlphaScreen JMJD2A-Tudor / H3K4me3 peptide binding; Potency, µM (highest dose often 114 µM), for inactives: top-dose activity change, negative = inhibition, actives largely listed as inhibitors; 390,000 compounds, 4.4% hits; further: on the % scale 0 is the no-effect control and ±100 the full control effect; nearly all actives have a fitted effect of over 50% in size
BAZ2B block = inhibitors of human BAZ2B bromodomain; 360,000 compounds, 4.4% hits; AID 504333; Potency, µM (doses to about 114 µM), inactives show top-dose activity change, negative = inhibition, most hits filed as inhibitors; AlphaScreen BAZ2B-H3K14Ac peptide displacement; Q9UIF8; further: on the % scale 0 is the no-effect control and ±100 the full control effect; nearly all actives have a fitted effect of over 60% in size
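AlphaScreen displacement: compounds (up to 110uM) incubated 30 min at room temperature with a preformed 50 nM BAZ2B/50 nM biotinylated H3K14Ac peptide complex in PBS pH 7.4 with Tween-20. Donor and acceptor beads at 10 ug/mL final added, 20 min light-protected before reading.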
TDP1 block = blocks human tyrosyl-DNA phosphodiesterase 1; Q9NUW8; recombinant TDP1, AlphaScreen DNA substrate cleavage; Potency, µM (doses to about 130 µM), for the others: top-dose activity change, negative = inhibition, most hits filed as inhibitors; 350,000 compounds, 0.28% hits; AID 485290; further: on the % scale 0 is the no-effect control and ±100 the full control effect; nearly all actives have a fitted effect of over 40% in size
Target sequence (Q9NUW8 whole entry, looked up): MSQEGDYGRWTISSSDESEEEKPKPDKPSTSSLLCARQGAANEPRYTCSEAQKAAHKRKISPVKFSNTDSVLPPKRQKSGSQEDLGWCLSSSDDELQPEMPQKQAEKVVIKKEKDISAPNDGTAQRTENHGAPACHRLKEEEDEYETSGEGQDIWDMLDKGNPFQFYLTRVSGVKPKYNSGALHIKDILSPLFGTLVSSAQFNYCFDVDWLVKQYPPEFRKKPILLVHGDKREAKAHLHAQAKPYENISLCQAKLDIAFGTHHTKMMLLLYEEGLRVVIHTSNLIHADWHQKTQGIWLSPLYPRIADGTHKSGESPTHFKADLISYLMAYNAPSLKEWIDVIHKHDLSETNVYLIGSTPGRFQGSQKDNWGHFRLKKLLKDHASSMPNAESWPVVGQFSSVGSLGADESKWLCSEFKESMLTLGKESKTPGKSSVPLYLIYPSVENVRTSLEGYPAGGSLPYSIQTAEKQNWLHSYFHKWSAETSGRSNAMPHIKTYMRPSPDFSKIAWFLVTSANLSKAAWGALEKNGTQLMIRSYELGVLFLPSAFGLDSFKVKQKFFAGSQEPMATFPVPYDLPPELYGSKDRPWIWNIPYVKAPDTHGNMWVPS
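Recombinant E. coli-expressed Tdp1 (1 nM) preincubated with compound 15 min at RT, then 5'-biotin/3'-phosphotyrosine-FITC DNA substrate (15 nM) added for 5 min. AlphaScreen beads (10 ug/ml) added, 10 min RT; tyrosine-FITC cleavage read as signal loss.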
The depositor's hits bear a star; u = inconclusive; x = no result given; ! = not confirmed by another sample; [ ] = dose if it differs, or a comment. Rows were chosen to be rich in hits. Some 12% of all compounds tested hit in one or more screens of this group. The call rests on the fitted dose curve; in most records, active means well fitted curve in the direction sought with a large enough effect; inconclusive means small, poorly fitted or top-dose-only effect, or another doubt; inactive means no such curve, though single readings can be large; an effect the other way counts as inactive or inconclusive. Potency means the concentration at half of the fitted maximal effect.

SMILES | G9a inh | HP1b binding inh | Sfp PPTase inh | JMJD2A Tudor | BAZ2B block | TDP1 block
Clc1ccccc1Nc1ncnc2c1nc1n2CCCCC1 | -6%[59 µM] | 43% | x | -14% | u | -4%
Cn1c(=S)[nH]c2cccnc21 | u | 17% | 12% | u | 4% | -2%
COc1ccc(/C(C)=N/NC(=S)Nc2cc(C)ccc2C)cc1 | 35µM* | -21% | -14% | u | u | 5%
Cc1cc(C)c2c(=O)n(CC(=O)Nc3ccc(Cl)cc3)sc2n1 | 0.089µM* | 7.9µM* | 3.5µM* | 1.1µM* | 40µM* | x
c1ccc(CNc2ccc3ccccc3n2)nc1 | 11% | 8% | -3% | 8.9µM* | -5% | -10%
Cc1ccc(N=Nc2c(N)[nH]n3c(=O)cc(-c4ccccc4)nc23)cc1 | u | u | 7% | u | 4%[57.1 µM] | 11%
Cc1cc(C(=O)O)ccc1-n1c(C)cc(/C=C(/C#N)C(=O)Nc2ccccc2)c1C | x | 17% | -14% | -9% | u | x
CC(=N\Nc1ccccc1)/C(=N/O)C(=O)Nc1ccccc1 | 6%[59 µM] | 10% | 12% | -15% | 0% | 3%
Cc1ccc(NC(=O)Cn2cc3c(n2)CCC(C)C3)cc1C (stereo not drawn) | -2%[59 µM] | 11% | x | -17% | 2% | 8%
O=C(CSc1nc(SCC(=O)NCc2ccccc2)n(-c2ccccc2)n1)NCc1ccccc1 | 25µM* | 28% | -7% | -13% | 3% | 3%
Cn1c(CNC(=O)c2cccs2)n[nH]c1=S | 28µM* | 15% | -12% | 14µM* | 8% | -8%
CC(=O)n1c2ccccc2c2nc3ccccc3nc21 | 33%[0.501 µM] | 35% | 13% | 0% | 37% | x
Nc1ncccc1C(=O)OCC(=O)N1CCN(S(=O)(=O)c2ccc(Cl)cc2)CC1 | 1%[12.7 µM] | 39% | x | -10% | 1% | -1%
OC1(c2ccc3ccccc3c2)CCN(Cc2ccccc2)C1 (stereo not drawn) | -44% | 32% | 89µM* | -14% | 8% | 9%
CCCCC1=CC2=CC(=O)C(C)(OC(=O)c3cnc4ccccc4n3)C(=O)C2=CO1 (stereo not drawn) | u | x | 79µM*! | x | 79µM* | 4%
O=S(=O)([O-])CCC[n+]1c(/C=C\Nc2ccccc2)oc2ccc(-c3ccccc3)cc21 | -35% | x | -3% | x | 79µM* | 0%
COc1ccc(NC(=O)Cn2c(SCc3ccc(C)cc3)nc3cccnc32)cc1OC | -26%[59 µM] | 22% | x | -3% | 3% | 9%
COCCN1C(=O)C(=O)/C(=C(/O)c2cccc(OC)c2)C1c1ccncc1 (stereo not drawn) | 50µM* | 6% | -3% | u | -17% | 7%
Cn1ncc(Cl)c1C(=O)N1CCN(C23CC4CC(CC(C4)C2)C3)CC1 | x | 4% | 13% | 89µM* | -8% | 0%
Nc1c(C(=O)Nc2ccccc2)sc2nc3c(cc12)CN(Cc1ccccc1)CC3 | u | 25% | x | -20% | -11% | 9%
Cc1ccc(NC(=O)C(C)OC(=O)/C=C/c2ccccc2)cc1 (stereo not drawn) | 24% | 20% | 7% | -23% | -14% | 4%
CN1CCCC2(CCN(C(=O)c3cc(C(F)(F)F)cc(C(F)(F)F)c3)CC2)C1 | -6%[12.7 µM] | x | 4% | x | x | x
COc1ccc(C2=NO[C@@H]3C(=O)N(c4c(C)cccc4C)C(=O)[C@H]23)cc1OC | 50µM* | 43% | 9% | -12% | 3% | -1%
Cc1cccc(-c2noc(CNC(=O)c3ccoc3C)n2)c1 | 15% | 31% | 32µM* | -23% | -24% | 3%
Oc1ccc(N=Nc2ccccc2-c2nn[nH]n2)c(O)c1 | 35µM* | -5% | 15% | u | 50µM* | x
SMILES | G9a inh | HP1b binding inh | Sfp PPTase inh | JMJD2A Tudor | BAZ2B block | TDP1 block
CCOc1ccc(C2C(C(=O)c3ccc(C)o3)=C(O)C(=O)N2Cc2cccnc2)cc1 (stereo not drawn) | 40µM* | x | 0% | 89µM* | -27% | 8%
CCC1Sc2ccc(S(=O)(=O)CCC(=O)N3CCc4ccccc43)cc2NC1=O (stereo not drawn) | x | 4% | -13% | -15% | -13% | x
Cc1cccc(NC(=O)c2cc3n(n2)C(C(F)(F)F)CC(c2ccc4c(c2)OCO4)N3)c1 (stereo not drawn) | -3%[12.7 µM] | 21% | 25% | -21% | -3% | -8%
O=C(N/N=C/c1cc(Br)cc(Br)c1O)c1ccncc1 | 50µM* | 38% | 6% | 13µM* | 8.9µM* | 8%
CC(C)OCCCn1c(=O)c2ccccc2n2c(-c3ccc(F)c(F)c3)nnc12 | u | -25% | x | u | 50µM* | 11%
COc1ccc(NC(=O)CSc2n[nH]c(-c3ccncc3)n2)cc1Cl | x | 32% | x | -6% | x | 4%
O=C(NNc1ccc(Cl)cc1)c1c(F)cccc1Cl | 45µM* | 32% | 17% | -7% | -12% | 3%
CCCCn1c(N)c(N(CCOC)C(=O)CCC2CCCCC2)c(=O)[nH]c1=O | 16%[12.7 µM] | 2% | x | -17% | 1% | 1%
O=C(N/C(=C/c1ccco1)C(=O)N1CCCC1)c1cccs1 | -5%[2.33 µM] | 18% | 32µM* | -5% | u | 7%
COc1cnc(-c2ccccn2)nc1Oc1ccc(F)cc1F | 5% | 44% | 11% | -32% | 40µM* | 6%
CC(=O)c1ccc(NC(=O)c2cc(-c3ccc(C)s3)nc3ccccc23)cc1 | -3%[59 µM] | 40% | x | 11% | 5% | -1%
CC1Cc2ccccc2N1C(=O)c1cnc2n(c1=O)CCS2 (stereo not drawn) | 45µM* | 34% | -3% | -7% | 7% | 3%
O=C(Nc1ccc(Cl)cc1)c1cnn2c1NC(c1ccccc1)=CC2c1ccccc1 (stereo not drawn) | 10µM* | -7% | x | u | -33% | 3%
COc1cccc(S(=O)(=O)NCc2ccc(C(=O)N3CCN(c4ccccc4)CC3)cc2)c1 | 63µM* | 15% | 18% | -24% | -24% | 6%
Cc1ncc(CO)c(/C=N/NC(=O)c2cc(Br)ccc2O)c1O | -40% | 39% | -10% | 79µM* | 11µM* | 9%
CCCc1nc2nc(C)c(NS(=O)(=O)c3ccc(C(C)(C)C)cc3)c(=O)n2[nH]1 | 79µM* | 61% | 6% | -5% | 4% | 7%
CC(C)C(NC(=O)c1ccc(C(C)(C)C)cc1)C(=O)NCc1ccccn1 (stereo not drawn) | 37%[12.7 µM] | 29% | x | -17% | 9% | 0%
CC(=O)Nc1ccc(C(=O)N2CCc3cc4c(cc3C2C)OCCCO4)cc1 (stereo not drawn) | x | 31% | 3% | -12% | 1% | x
COc1ccccc1OCC(=O)Nc1ncc(C)s1 | 15%[12.7 µM] | 28% | x | -11% | -2% | 1%
CCCC(=O)Nc1ccc(Cl)c(NC(=S)NC(=O)C(C)C)c1 | -33% | 38% | 11% | 2% | -24% | -10%
CCn1c(=S)[nH]c2cc(S(=O)(=O)N3CCCCC3)ccc21 | u | -22% | -18% | 79µM* | 4% | 5%
